Compound activity from PubChem.
HEK293 tox: cytotoxic compounds in HEK 293 cells | AID 1345083 | Potency, µM (titrated, usually from 115 µM), without a hit: top-dose activity change, negative = cytotoxicity, actives largely listed as inhibitors | hit rate 6.6% among 94,000 | HEK 293 viability, ATP luminescence (CellTiter-Glo), 48-72 h; further: nearly all actives have a fitted effect of over 60% in size
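HEK 293 cells seeded at 250 cells/well were exposed to compound for 48 or 72 hr at 37 degree Celsius. Viability taken as ATP content by CellTiter-Glo luminescence.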
NIH3T3 tox: NIH 3T3 cell cytotoxicity; Potency, µM (titrated, usually from 96.7 µM), for the others: top-dose activity change, negative = cytotoxicity, most hits filed as inhibitors; hit rate 4.3% among 94,000; NIH 3T3 viability, CellTiter-Glo ATP luminescence, 48-72 h; further: nearly all actives have a fitted effect of over 55% in size
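NIH 3T3 cells at 400 cells/well received 23 nL of compound by pintool and were incubated 48 or 72 h at 37 °C. Viability was read as ATP-coupled CellTiter-Glo luminescence.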
hNpr1 antagonist: antagonists of human natriuretic peptide receptor Npr1. HEK293 hNpr1 GloSensor cGMP, ANP-stimulated luminescence. Potency, µM (series often up to 46.3 µM), inactives show top-dose activity change, negative = inhibition, most hits filed as inhibitors. P16066. hit rate 1.6% among 76,000; calls by dose curve; further: nearly all actives have a fitted effect of over 60% in size
Target sequence (P16066 whole entry, looked up): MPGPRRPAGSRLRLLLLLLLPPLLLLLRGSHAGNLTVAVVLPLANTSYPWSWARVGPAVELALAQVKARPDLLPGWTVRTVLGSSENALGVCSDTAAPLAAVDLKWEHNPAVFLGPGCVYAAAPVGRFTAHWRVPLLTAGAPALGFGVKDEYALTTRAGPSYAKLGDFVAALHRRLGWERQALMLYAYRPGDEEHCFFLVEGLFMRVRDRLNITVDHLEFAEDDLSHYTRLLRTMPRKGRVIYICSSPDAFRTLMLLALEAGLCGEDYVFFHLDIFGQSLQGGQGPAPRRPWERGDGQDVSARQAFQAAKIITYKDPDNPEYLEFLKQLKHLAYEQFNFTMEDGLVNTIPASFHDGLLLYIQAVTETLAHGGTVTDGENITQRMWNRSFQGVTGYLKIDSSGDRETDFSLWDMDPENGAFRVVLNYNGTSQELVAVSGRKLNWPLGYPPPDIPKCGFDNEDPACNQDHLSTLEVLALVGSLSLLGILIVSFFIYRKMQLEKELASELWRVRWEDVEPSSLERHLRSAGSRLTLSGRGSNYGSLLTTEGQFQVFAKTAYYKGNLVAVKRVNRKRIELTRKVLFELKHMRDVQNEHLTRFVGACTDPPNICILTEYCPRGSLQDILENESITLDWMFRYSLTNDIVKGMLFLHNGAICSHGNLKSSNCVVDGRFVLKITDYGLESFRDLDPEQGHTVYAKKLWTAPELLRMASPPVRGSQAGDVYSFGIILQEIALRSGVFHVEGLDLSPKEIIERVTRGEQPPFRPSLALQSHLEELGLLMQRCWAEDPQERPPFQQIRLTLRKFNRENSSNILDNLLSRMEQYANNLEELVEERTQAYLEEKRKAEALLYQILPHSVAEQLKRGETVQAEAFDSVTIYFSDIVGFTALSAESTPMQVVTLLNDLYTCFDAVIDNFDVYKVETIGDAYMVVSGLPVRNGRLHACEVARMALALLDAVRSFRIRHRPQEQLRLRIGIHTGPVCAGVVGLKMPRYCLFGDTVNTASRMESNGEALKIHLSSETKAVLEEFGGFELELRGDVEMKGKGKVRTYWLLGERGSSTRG
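HEK293 cells stably expressing human Npr1 and cGMP GloSensor pGS-40F, loaded 2 h with 2% GloSensor reagent, given compound 30 min at room temperature. Luminescence read before and 20 min after 0.1 nM hNppA.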
SNCA expr inh: inhibitors of alpha-synuclein (SNCA) gene expression. AID 1671194. HEK-293 SNCA-luciferase knock-in, luminescence, 24 h. hit rate 0.17% among 140,000. Potency, µM (doses to about 57.2 µM), for the others: at the top dose activity change, negative = inhibition, most hits filed as inhibitors;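 further: plate controls were DMSO cells for no effect and cell-free wells for full effect; nearly all actives have a fitted effect of over 45% in size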
HEK293 viab: cell viability loss counter-screen; HEK-293-SNCA-luc viability, GF-AFC fluorescence, 24 h; Potency, µM (doses to about 57.1 µM), for the others: at the highest dose activity change, negative = cytotoxicity, actives largely listed as cytotoxic; hit rate 0.12% among 150,000;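 further: 0% = DMSO-treated cells and -100% = medium-only wells without cells; nearly all actives have a fitted effect of over 30% in size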
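Cytotoxicity counterscreen: after 24 h compound treatment of genome-edited SNCA-luciferase HEK-293 cells, live-cell protease substrate GF-AFC read by fluorescence after 30 min; activity scaled between DMSO (0%) and medium-only (-100%), curves Hill-fitted.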
Luciferase inh: Photinus pyralis luciferase inhibition | purified P. pyralis luciferase, luminescence, biochemical | P08659 | hit rate 2.5% among 76,000 | Potency, µM (titrated, usually from 115 µM), hits mostly inhibitors; further: nearly all actives have a fitted effect of over 65% in size
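Luminescence read by CCD imaging after purified firefly luciferase (10nM final) was added to substrate buffer holding 10uM D-luciferin and 10uM ATP, pH 7.5, pre-dosed with compound.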
Active calls of the source: *; i = inactive; ? = inconclusive; . = not tested or not shown; ! = a repeat was not active; [ ] = another dose, or the depositor's remark. Compounds with a hit are over-represented: about 7.2% of the library has one in this group of screens. Unless noted, the call rests on the fitted dose curve; in most records, active means well fitted curve in the direction sought with a large enough effect; inconclusive means small, poorly fitted or top-dose-only effect, or another doubt; inactive means no such curve, though single readings can be large; an effect the other way counts as inactive or inconclusive. Unless noted, on the % scale 0 is the no-effect control and ±100 the full control effect; potency means the concentration at half of the fitted maximal effect.

SMILES	HEK293 tox	NIH3T3 tox	hNpr1 antagonist	SNCA expr inh	HEK293 viab	Luciferase inh
Cc1ccc(-c2ccc3c(n2)CN(C)C(=O)CO3)cc1	?	?	?	90.1%[87.6 µM]	3.9%[87.6 µM]	89.1µM*
OCc1ccc(CN2C[C@H](O)C[C@H]2c2nc(-c3ccc(OC(F)(F)F)cc3)no2)o1	?	?	-11.7%[70.6 µM]	72.7%[87.6 µM]	1.5%[87.6 µM]	44.7µM*
COc1ccc(C(=O)NC2CCN(Cc3ccc(-c4ccccc4OC)cc3)C2)cc1 (configuration not stated)	?	22.4µM*	.	-15.5%	-4.0%[12.5 µM]	.
COc1ccc(CN2Cc3[nH]nc(-c4ccnn4C)c3CC2=O)cc1	112µM*	?	-16.8%[70.6 µM]	-2.2%[87.6 µM]	5.0%[87.6 µM]	i
CCc1cc(=O)n(CC(=O)Nc2cccc(C(C)=O)c2)c(N2CCOCC2)n1	?	-12.5%	-19.1%	-14.6%	-8.7%	i
O=C(Cc1c[nH]c2ncc(-c3ccncc3)cc12)N1CCOCC1	-23.7%[172 µM]	?	-2.6%[70.6 µM]	14.2%[87.6 µM]	1.6%[87.6 µM]	i
Cc1cc(CNC(=O)[C@@H]2CCC[C@@H](NC3CCC3)CN(C)C(=O)C2)no1	-1.0%[172 µM]	-17.1%[174 µM]	-1.5%[70.6 µM]	-9.6%[87.6 µM]	0.8%[87.6 µM]	i
COC(=O)c1ccc2c(c1)nc(NC(=O)c1ccccc1)n2CCCc1ccccc1	.	.	.	.	-7.7%	.
O=C(NCCc1ccc(Cl)cc1)c1ccc2nnc(C3CCCC3)n2c1	?	35.5µM*	.	-18.2%	?	.
Cc1cc(C)cc(NC(=O)Cn2c(-c3ccccc3)nc(C)c(CCO)c2=O)c1	31.6µM*	?	-11.3%	-0.4%	-16.4%	i
COc1ccc2c3c1CN(Cc1cccc(NC(C)=O)c1)CC3=CC(C)(C)CO2	-28.8%	?	.	.	.	.
Cc1cccc2nc(CNC(=O)c3cc(COc4ccc(F)cc4F)on3)cn12	?	31.6µM*	4.3%	?	-13.4%	i
COc1ccccc1-c1ccc(CN2CCCCC2C(=O)NCc2ccc(F)cc2F)cc1 (configuration not stated)	20µM*	?	.	.	.	.
O=C(Cc1cccc(C(F)(F)F)c1)N1CCCc2ncc(C(=O)N3CCCC[C@@H]3Cc3ccccc3)cc21	79.4µM*	?	-4.0%	-0.6%	-19.8%	i
COC(=O)[C@@H]1Cc2ncn(C)c2CN1S(=O)(=O)c1ccc2ccccc2c1	-7.0%[172 µM]	79.4µM*	0.4%[70.6 µM]	-26.4%[87.6 µM]	1.4%[87.6 µM]	i
COCc1ccc2c(c1)c(OC(C)(C)C(=O)Nc1ccccn1)nn2Cc1ccccc1	63.1µM*	?	-3.5%[70.6 µM]	-10.1%[87.6 µM]	-17.8%[87.6 µM]	i
COc1ccccc1-c1nc(-c2c(C)noc2C)cc2[nH]c(C)cc12	?	25.1µM*	-13.6%[70.6 µM]	45.9%[87.6 µM]	-2.7%[87.6 µM]	i
CNC(=O)c1cc(C)nc2onc(C3CCCN(C(=O)Cc4ccccn4)C3)c12 (configuration not stated)	i	-5.7%	.	.	.	.
O=[N+]([O-])c1cccc(-c2noc([C@@H]3C[C@@H](O)CN3Cc3ncc[nH]3)n2)c1	-16.6%[172 µM]	-19.7%[174 µM]	3.4%[70.6 µM]	38.2%[87.6 µM]	-3.6%[87.6 µM]	i
Cc1ccccc1C(=O)N1CCC2(CC1)C(=O)N(c1cccc(F)c1)C2c1ccccc1 (configuration not stated)	25.1µM*	35.5µM*	.	?	?	.
Cn1ncc2c(C(=O)NC3CC3)cc(-c3ccc(Cl)cc3)nc21	?	79.4µM*	.	-5.7%[87.6 µM]	-17.4%[87.6 µM]	.
COc1ccccc1-c1cccc(CN2CCCC(C(=O)NCc3cccs3)C2)c1 (configuration not stated)	?	?	.	-14.6%	-3.7%	.
CN(C)c1cc(=O)c2ccnc(Nc3ccccn3)c2o1	-25.4%[230 µM]	70.8µM*	8.2%[70.6 µM]	-9.2%[87.6 µM]	7.2%[87.6 µM]	i
O=C(Cc1cccc(Cl)c1)NC1CCN(c2cc(-c3ccccc3)[nH]n2)CC1	?	31.6µM*	-29.8%	?	-25.5%	i
O=C(NC1CC1)C1c2ccccc2C(=O)N(C2CCCCC2)C12CCCCC2 (configuration not stated)	31.6µM*	?	-5.7%	-1.5%	-13.9%	i
SMILES	HEK293 tox	NIH3T3 tox	hNpr1 antagonist	SNCA expr inh	HEK293 viab	Luciferase inh
COCC(=O)Nc1ccc(-c2noc([C@@H]3CCCN3Cc3ccc(NC(C)=O)cc3)n2)cn1	-1.8%	i	0.0%	1.6%	-3.3%	i
CNC(=O)Cn1nc(C(=O)N2CCCC(CO)(CC3CC3)C2)cc1C (configuration not stated)	i	2.2%	5.6%	-4.1%	-0.2%	i
Cc1cc(C)cc(-c2[nH]nc3ncc(-c4ccsc4)nc23)c1	?	25.1µM*	-12.6%[70.6 µM]	16.2%[87.6 µM]	?	i
O=c1n(-c2ccncc2)nc2n1CCN(Cc1ccsc1)C2	?	?	-6.8%[70.6 µM]	1.3%[87.6 µM]	-2.9%[87.6 µM]	?
CCN1c2cc(C(=O)N3CCN(c4ccccc4)CC3)ccc2C(=O)N2CCCCCC21 (configuration not stated)	28.2µM*	-23.2%	0.0%	-20.2%	-7.3%[12.5 µM]	i
COc1ccc(-c2cc(C[C@H]3CNCC[C@H]3CC(=O)N3CCN(c4ccccc4OC)CC3)no2)cc1	?	14.1µM*	-20.0%	1.1%	-15.0%	i
CCN(C(=O)CCC(=O)N1CCC(c2nc(C(=O)N3CCCC3)c(C)o2)CC1)c1ccccc1	?	?	.	?	-5.0%	.
CSCC(=O)N[C@H]1CCN2C(=O)c3cc(-c4cccs4)ccc3NC(=O)[C@H]12	-20.6%[172 µM]	-33.4%[174 µM]	-6.9%[70.6 µM]	20.3%[87.6 µM]	-10.9%[87.6 µM]	?
O=C1CCCN1CCCN1C(=O)[C@@H]2C[C@@H](O)CN2C2(CN(Cc3ccccc3Cl)C2)C1=O	1.7%	-11.5%	-1.6%	-15.3%	-5.4%	i
COCC(=O)N1CCC(N2C(=O)c3c(c(C)nn3-c3ccccc3)C2C)CC1 (configuration not stated)	-20.2%	28.2µM*!	.	.	.	.
Cc1ccc(-c2cc3c(=O)n(CCNC(=O)Cc4c[nH]c5ccccc45)ccn3n2)c(C)c1	39.8µM*	-27.3%	?	10.6%	1.7%	?
COC1CN(c2cccc(F)c2)C12CCN(S(=O)(=O)c1cccc(F)c1)CC2 (configuration not stated)	28.2µM*	?	.	-11.1%	-17.8%	.
COc1ccccc1CNC(=O)c1c(C)oc2ccn(Cc3cccc(F)c3)c(=O)c12	?	?	-18.6%	-19.9%	-8.0%	?
COC1CN(c2cccc(F)c2)C12CCN(C(=O)C1CCCCC1)CC2 (configuration not stated)	28.2µM*	-22.0%	-1.5%	-9.4%	-1.0%	i
CN1CCN(C(=O)C[C@@H]2CCNC[C@@H]2Cc2cc(-c3ccc(C(C)(C)C)cc3)on2)CC1	?	79.4µM*	16.2%	13.4%	6.1%	i
CC1NC(=O)CCCNC(=O)C(Cc2c[nH]c3ccccc23)NC(=O)C(C)NC(=O)C(C(C)C)NC(=O)C(C(C)c2ccccc2)NC(=O)C(C(C)C)NC1=O (configuration not stated)	.	.	.	.	11.3%[23.9 µM]	.
COC(=O)c1ccc2nc(CO[C@H]3CN(C4CCC4)C[C@H]3F)[nH]c2c1	-14.3%[172 µM]	?	1.5%[70.6 µM]	12.8%[87.6 µM]	-2.4%[87.6 µM]	i
